Reference: PubChem BioAssay AID1645838 (ICCB-Longwood Screening Facility, Harvard Medical School, 2021)
Where “and” joins values, the source holds several entries; their conditions need not be identical. Equal values may be shown once. About 100 (5%) of roughly 2,000 compounds were called active. Cut-off read from the data, not from the text of the source: active = z-score above about 2; inactive = the rest. The list comes from a sample in which actives are over-represented; it also holds similar structures and randomly drawn compounds. Where a structure was tested more than once in an assay, its records may differ in their call.

Assay: supercomplex reporter luminescence per Hoechst cell count – Hoechst nuclei count (AID 1645838);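 note: control cybrid cells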;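 for z-score: higher means more mitochondrial supercomplex formation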
Conditions: Cells, luminescence/Hoechst cell count ratio; for z-score: stronger effect = higher value; for cell count: measured here: cell number, Hoechst nuclei count
[1] = library stock concentration (final well concentration not given) 80 uM
[2] = library stock concentration (final well concentration not given) 400 uM
[3] = library stock concentration (final well concentration not given) 2 mM
[4] = library stock concentration (final well concentration not given) 10 mM
[5] = library stock concentration (final well concentration not given) 46 uM
[6] = library stock concentration (final well concentration not given) 278 uM
[7] = library stock concentration (final well concentration not given) 1.67 mM

CC(C)(C)CCN1C[C@@H]2C(CNC(=O)c3cc(Cl)cc(Cl)c3)[C@@H]2C1 (stereo not given in full)
z-score [1]: 0.249 (inactive) | z-score [2]: -0.0169 (inactive) | z-score [3]: -0.303 (inactive) | z-score [4]: -0.298 (inactive) | cell count [1]: 4670 | cell count [2]: 5180 | cell count [3]: 5270 | cell count [4]: 4390

CCCCC[C@H](O)/C=C/[C@@H]1[C@H]2CC(CCCCC(=O)O)O[C@H]2C[C@H]1O (stereo not given in full)
z-score: -0.784 (inactive) | cell count: 6080

O=C(NC(=O)c1c(F)cccc1Cl)NC1c2ccccc2-c2ccccc21
z-score [5]: -0.18 (inactive) | z-score [6]: -0.113 (inactive) | z-score [7]: -0.216 (inactive) | z-score [4]: -0.278 (inactive) | cell count [5]: 6490 | cell count [6]: 6240 | cell count [7]: 6190 | cell count [4]: 5520

CC(C=CC1=C(C)CCCC1(C)C)=CC=CC(C)=CC(=O)O
z-score [5]: -0.113 (inactive) | z-score [6]: -0.063 (inactive) | z-score [7]: -0.22 (inactive) | z-score [4]: 0.0473 (inactive) | cell count [5]: 5180 | cell count [6]: 5150 | cell count [7]: 5430 | cell count [4]: 4870

O=C1NC(=O)C(=Cc2ccc3nccnc3c2)S1
z-score [1]: -0.0169 (inactive) and -0.181 (inactive) | z-score [2]: 0.573 (inactive) and -0.161 (inactive) | z-score [3]: 1.47 (inactive) and -0.299 (inactive) | z-score [4]: 2.46 (active) and -0.465 (inactive) | cell count [1]: 4280 and 5470 | cell count [2]: 4140 and 5420 | cell count [3]: 3800 and 5820 | cell count [4]: 2300 and 3900

O=C1NC(=O)/C(=C/c2ccc3c(c2)OC(F)(F)O3)S1
z-score: 0.349 (inactive) | cell count: 4670

O=C1NC(=O)/C(=C/c2ccc3nccnc3c2)S1
z-score: 0.662 (inactive) | cell count: 4050

CCCCCCCCCCCCCCCC(=O)O
z-score: -0.762 (inactive) | cell count: 5780

CCCCCCCCCCC(=O)O
z-score [5]: -0.0477 (inactive) | z-score [6]: 0.267 (inactive) | z-score [7]: -0.0647 (inactive) | z-score [4]: 0.212 (inactive) | cell count [5]: 6640 | cell count [6]: 6810 | cell count [7]: 6810 | cell count [4]: 6380

CC(C)(CCCCCCCCCCC(C)(C)CC(=O)O)CC(=O)O
z-score: 2.9 (active) | cell count: 5040

COC1C(N(C)C(=O)c2ccccc2)C[C@@H]2O[C@]1(C)n1c3ccccc3c3c4c(c5c6ccccc6n2c5c31)C(=O)NC4 (stereo not given in full)
outcome (library stock 2 mM): inactive; censored for cell count | outcome (library stock 10 mM): inactive; censored for cell count | z-score [1]: 0.298 (inactive) | z-score [2]: 1.12 (inactive) | cell count [1]: 5280 | cell count [2]: 4120

CCOC(=O)c1c(Cc2cccc(Cl)c2)[nH]c2c1cc(O)c1ccccc12
z-score: 0.267 (inactive) | cell count: 5070

CCCCC(C)(O)C/C=C/[C@H]1[C@H](O)CC(=O)[C@H]1CCCCCCC(=O)OC (stereo not given in full)
z-score: -0.356 (inactive) | cell count: 5650

NC(=O)c1cccc(-c2cccc(OC(=O)NCCCCCCc3ccccc3)c2)c1
z-score: 0.191 (inactive) | cell count: 4760

OCc1cc(C(O)CNCCCCCCOCCCCc2ccccc2)ccc1O (stereo not given)
z-score [1]: 1.97 (active) | z-score [2]: 1.87 (inactive) | z-score [3]: 1.36 (inactive) | z-score [4]: 1.79 (inactive) | cell count [1]: 4600 | cell count [2]: 4730 | cell count [3]: 4660 | cell count [4]: 3230

CC(C)NCC(O)c1ccc(O)c(O)c1 (stereo not given)
z-score [5]: 0.406 (inactive) | z-score [6]: 0.956 (inactive) | z-score [7]: 0.578 (inactive) | z-score [4]: 1.22 (inactive) | cell count [5]: 6420 | cell count [6]: 6030 | cell count [7]: 6690 | cell count [4]: 6300

COc1cc(C2c3cc4c(cc3C(O)[C@H]3COC(=O)[C@@H]23)OCO4)cc(OC)c1OC (stereo not given in full)
outcome (library stock 2 mM): inactive; censored for cell count | outcome (library stock 10 mM): inactive; censored for cell count | z-score [1]: -0.602 (inactive) | z-score [2]: -0.324 (inactive) | cell count [1]: 5600 | cell count [2]: 3990

O=C(O)CCC/C=C\C[C@@H]1[C@@H](/C=C/C(=O)CCc2ccccc2)[C@H](O)C[C@@H]1O
z-score: 0.328 (inactive) | cell count: 4980

CCCCC[C@H](O)/C=C/[C@H]1C=CC(=O)[C@@H]1C/C=C\CCCC(=O)O
z-score: 0.972 (inactive) | cell count: 5050

Oc1ccc(C=NN(Cc2ccccc2)Cc2ccccc2)cc1
z-score [1]: 0.58 (inactive) | z-score [2]: 0.621 (inactive) | z-score [3]: 0.515 (inactive) | z-score [4]: 1.23 (inactive) | cell count [1]: 4430 | cell count [2]: 4410 | cell count [3]: 3940 | cell count [4]: 3600

CC1(C)OC2CO[C@@]3(COS(N)(=O)=O)OC(C)(C)OC3C2O1 (stereo not given in full)
z-score [1]: 0.166 (inactive) | z-score [2]: 0.0797 (inactive) | z-score [3]: 0.165 (inactive) | z-score [4]: -0.169 (inactive) | cell count [1]: 6240 | cell count [2]: 6200 | cell count [3]: 5750 | cell count [4]: 5940

CCCCCCCCCCCCCCCCC(=O)NCCO
z-score: 0.812 (inactive) | cell count: 5880

CC(N)c1ccc(C(=O)Nc2ccnc3[nH]ccc23)cc1 (stereo not given)
z-score [1]: 0.0935 (inactive) | z-score [2]: -0.0384 (inactive) | z-score [3]: -0.229 (inactive) | z-score [4]: 0.129 (inactive) | cell count [1]: 5400 | cell count [2]: 5420 | cell count [3]: 5670 | cell count [4]: 3470

O=C(Cc1cccc(OC(F)(F)F)c1)Nc1ccc(CCCCc2nnc(NC(=O)Cc3ccccn3)s2)nn1
z-score [5]: 1.3 (inactive) | z-score [6]: 3.8 (active) | z-score [7]: 4.04 (active) | z-score [4]: 4.54 (active) | cell count [5]: 5940 | cell count [6]: 4200 | cell count [7]: 4190 | cell count [4]: 3940

NC(=O)c1cnc(NC2CCCCC2N)nc1Nc1cccc(-n2nccn2)c1 (stereo not given)
z-score [1]: -0.155 (inactive) | z-score [2]: -0.103 (inactive) | z-score [3]: 0.129 (inactive) | z-score [4]: 0.743 (inactive) | cell count [1]: 5260 | cell count [2]: 4840 | cell count [3]: 5390 | cell count [4]: 3000
